Assay outcomes from PubChem BioAssay.
TDP1 cell CPT: qHTS for Inhibitors of human tyrosyl-DNA phosphodiesterase 1 (TDP1): qHTS in cells in presence of CPT; chicken DT40 Tdp1-/-;hTDP1 cells + 20 nM CPT, ATP luminescence, 48 h; Potency, µM (titrated, usually from 46.2 µM), actives largely listed as inhibitors; 12% of 420,000 active; note: nearly all actives have a fitted effect of over 55% in size
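Chicken DT40 Tdp1-/- cells complemented with human TDP1, 400 cells/well, exposed to compounds plus 20 nM camptothecin for at least 48 h at 37 C; viability read as ATP content by CellTiter-Glo luminescence.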
IL1B secr inh: qHTS for Inhibitors of Inflammasome Signaling: IL-1-beta AlphaLISA Primary Screen | THP-1 LPS/ATP IL-1B secretion, AlphaLISA, 16 h; hits give low values | activity change, % at 57.5 µM | 4.7% of 360,000 active; in the data active = activity change below about -50%; inconclusive = mostly about -30% to -49%
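Secreted IL-1B measured by AlphaLISA bead assay after 16 h compound exposure of THP-1 cells; compounds (final up to 57.5 uM) added 1 h before LPS (250 ng/mL) and ATP (1.25 mM) stimulation; lower signal means less secretion.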
TDP1 cell noCPT: qHTS for Inhibitors of human tyrosyl-DNA phosphodiesterase 1 (TDP1): qHTS in cells in absence of CPT; DT40 Tdp1-/- hTDP1 cells, no CPT, ATP luminescence, 48 h; 15% of 420,000 active; AID 686978, 2013; Potency, µM (doses to about 46.2 µM), most hits filed as inhibitors; note: nearly all actives have a fitted effect of over 55% in size
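A cellular qHTS used chicken DT40 cells lacking endogenous Tdp1 but carrying stably transfected human TDP1. Compounds were applied without camptothecin, and cell growth kinetics were judged by ATP-dependent luminescence after ≥48 hr.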
HT1080 IDH1KD tx: qHTS for induction of synthetic lethality in tumor cells producing 2HG: qHTS for the HT-1080-IDH1KD cell line. Potency, µM (series often up to 46.1 µM), hits mostly cytotoxic. HT-1080 IDH1 knockdown viability, ATP luminescence, 48 h. 2% of 360,000 active
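Using the IDH1-knockdown HT-1080 line run in the same batch and compound series as the NT line, viability after 48 h at 37 °C was determined by CellTiter-Glo luminescence and expressed as % activity.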
uPA generation: qHTS for Inhibitors of Cell Surface uPA Generation. cell surface uPA generation assay, qHTS. AID 540303, 2011. Potency, µM (doses to about 38.3 µM), hits mostly inhibitors. 0.31% of 330,000 active; active = well fitted inhibition curve with a large enough effect; inconclusive = small, poorly fitted or top-dose-only effect; inactive = no such curve, though single readings can be large or run the other way; tested in mouse RAW 264.7 cells; note: nearly all actives have a fitted effect of over 55% in size
HT1080-NT tox: qHTS for induction of synthetic lethality in tumor cells producing 2HG: qHTS for the HT-1080-NT fibrosarcoma cell line | HT-1080-NT fibrosarcoma viability, CellTiter-Glo ATP luminescence, 48 h | Potency, µM (doses to about 46.1 µM), usual class: cytotoxic | 1.6% of 360,000 active | AID 686970, 2013;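 note: NT is the 2HG producing partner of a matched IDH1 knockdown line; nearly all actives have a fitted effect of over 55% in size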
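HT-1080-NT fibrosarcoma cells (2HG-overproducing), 750 cells/well in RPMI with 5% FBS, dosed after 2 h and incubated 48 h at 37C. CellTiter-Glo luminescence normalized to DMSO and no-cell wells; concentration-response curves fitted and classed.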
Hits are given with their value; - = inactive; ? = inconclusive; . = no result given; ! = a repeat was not active; [ ] = dose if it differs, or a comment. The list is not random: actives were taken first. Their share in the collection is about 19%. Unless noted, calls come from the whole dose curve; as a rule, active = well fitted curve in the direction sought with a large enough effect; inconclusive = small, poorly fitted or top-dose-only effect, or another doubt; inactive = no such curve, though single readings can be large; an effect the other way counts as inactive or inconclusive.

SMILES	TDP1 cell CPT	IL1B secr inh	TDP1 cell noCPT	HT1080 IDH1KD tx	uPA generation	HT1080-NT tox
COC(=O)c1ccsc1NC(=O)CCS(=O)(=O)c1ccc(Cl)cc1	?	-	18.4µM	-	?	-
CCOC(=O)c1nc(Nc2ccc(N3CCC(C)CC3)cc2)c2ccccc2n1	7.31µM	-	5.8µM	-	-	-
CCN1CCN(C(=O)c2sc3ncnc(N4CCc5ccccc5C4)c3c2C)CC1	?	-	?	-	-	-
N#Cc1nc(-c2ccco2)oc1N1CCCC1	-	-	-	-	-	-
Cc1ccc2nc(-c3cccc(SC4CCCCC4)c3)c(NC3CCCCC3)n2c1	20.6µM	-	16.4µM	-	-	-
CCn1c2ccccc2c2nn(C)c(=N)nc21	15µM	-	18µM	-	-	-
O=C(Nc1ccc(F)c(Cl)c1)c1cc(C2CCCCN2C(=O)c2cccs2)on1 (stereo not drawn)	16µM	-	7.3µM	-	.	-
O=C(Cn1c(=O)n(CCc2ccccc2)c(=O)c2cccnc21)Nc1ccc(F)cc1	-	.	?	.	.	.
COC(=O)c1c(N)[nH]c(C(=O)c2ccccc2)c1-c1ccccc1Br	?	-	16.4µM	-	.	-
C/C(=C\c1ccccc1)CN1CCN(C(C)C)C(CCO)C1 (stereo not drawn)	-	-	-	-	-	-
CC(C)CC(=O)Nc1ccc(C(=O)COC(=O)C2CCC2)cc1	-	-	-	-	-	-
Cc1c(CC(=O)O)c(=O)oc2c(C)c3occ(-c4ccc(Br)cc4)c3cc12	-	-	16µM	-	-	-
O=C(O)CC(NC(=O)C1c2ccccc2Oc2ccccc21)c1ccc(Cl)cc1 (stereo not drawn)	-	-	-	-	-	-
Cc1ccc(NC(=O)c2ccc([N+](=O)[O-])o2)cc1C	25.9µM	-94.4	10.3µM	13µM	-	25.9µM
Cc1cc(Cl)c2oc(C(=O)N(C)Cc3cc(C)[nH]n3)c(C)c2c1	-	-	-	-	-	-
COc1ccc(CN2CCN(C(=O)c3ccccc3C(=O)c3ccccc3)CC2)cc1F	?	-	?	-	.	-
CCCCNC(=O)CSc1nc2cc3c(cc2c(=O)n1Cc1ccco1)OCO3	18µM	-	16µM	-	-	-
COc1cccc(NC(=O)c2ccc3c(O)c(S(=O)(=O)c4ccccc4)c(=O)[nH]c3c2)c1	23µM	-	?	-	-	-
Cc1ccc(Nc2nc(NCCO)nc3c2cnn3C)cc1Cl	21µM	-	15µM	-	-	-
CCN1CCc2nc3sc(C(=O)N4CCc5ccccc5C4)c(N)c3cc2C1	?	-73	?	-	-	?
O=C(c1cccc2ccccc12)C1CCCN(C(=O)CCCn2cncn2)C1 (stereo not drawn)	-	-	16.4µM	-	-	-
CN(c1ccc(C(=O)N2CCN(c3ccc(F)cc3)CC2)cc1)S(C)(=O)=O	13µM	-	?	-	-	-
Cc1cccc(NC(=O)c2ccc(C(=O)Nc3cccc(C)c3)nc2)c1	2.6µM	-	16µM	21µM	-	?
O=C(C1CC(=O)N(c2ccc(F)cc2)C1)N1CCN(c2ccc(F)cc2)CC1 (stereo not drawn)	-	-	-	-	-	-
CC(=O)c1ccc(NC(=O)c2cc(S(=O)(=O)N3CCOCC3)ccc2C)cc1	?	-	?	-	-	-
SMILES	TDP1 cell CPT	IL1B secr inh	TDP1 cell noCPT	HT1080 IDH1KD tx	uPA generation	HT1080-NT tox
CC1(C)Cc2c(sc3nc(-c4ccccc4)n(N)c(=O)c23)CO1	-	-75.7	-	-	-	-
O=C1CCN(Cc2ccccc2)S(=O)(=O)c2ccccc21	29µM	-	?	-	-	-
CC1(C)C(=O)C=C[C@@]2(C)C1C=C[C@@]1(C)C2CC[C@@]2(C)C(c3ccoc3)OC(=O)C3OC312 (stereo partly drawn)	16.4µM	.	11.6µM	.	.	.
CCC1(C2CCN(C(=O)c3cc4ccccc4o3)CC2)NC(=O)N(CCc2scnc2C)C1=O (stereo not drawn)	-[9.04 µM]	.	?	.	.	.
COCCCN1C(=O)C(CC(=O)NC2CCCC2)CC(C(=O)N2CCOCC2)=C1C (stereo not drawn)	-	-	?	-	.	-
O=C(CN1C(=O)/C(=C/c2ccc(Cl)cc2)SC1=S)NC1C=CS(=O)(=O)C1 (stereo not drawn)	6.51µM	-	5.8µM	-	-	-
CC1CC(C)CN(c2oc(-c3ccco3)nc2C#N)C1 (stereo not drawn)	18µM	-	21µM	-	-	-
CC1Cc2nc(SCC(=O)Nc3ccc4c(c3)OCO4)n(Cc3ccccc3)c(=O)c2S1 (stereo not drawn)	16.4µM	-	?	-	-	-
CCCCN(CC)Cc1ccc(CNC(=S)Nc2c(C)cc(C)cc2C)o1	-	-	?	-	-	-
CC(=O)c1c(C)n(-c2cccc(Cl)c2)c2ccc(OC(=O)c3ccccc3)cc12	?	.	29.1µM	.	.	.
CC(C)NC(=O)N1CC[C@@]2(CCCN(C(=O)c3cc(C(F)(F)F)cc(C(F)(F)F)c3)C2)C1	-	.	-	.	.	.
O=c1c(-c2ccco2)nc2ccccc2n1C(c1ccccc1)c1nc2ccccc2[nH]1 (stereo not drawn)	16µM	-	23µM	?	.	?
Cc1cccc(CCN(CC(=O)NC2CCCCC2)C(=O)c2csnn2)c1	-	-	-	-	-	-
Cn1nccc1C(=O)N1CCN(S(=O)(=O)c2ccc(Br)s2)CC1	-	-	-	-	-	-
Cc1ccc(-c2cnc(C(O)c3cc(C)cc(C)c3)[nH]2)cc1 (stereo not drawn)	?	-	?	-	.	-
Cc1nnc(SCC(=O)NCc2ccccc2F)c2nn(-c3ccc(Cl)cc3)c(C)c12	13µM	.	8.2µM	.	.	.
CCCn1c(SCc2nc3sc(C)c(C)c3c(=O)[nH]2)nc2ccccc2c1=O	?	-	14.6µM	-	-	-
Cc1nc2sc3c(c2c2nnc(SCC(=O)NCc4ccco4)n12)CCCC3	-	-	?	-	-	-
CCCN(CC(=O)Nc1ccc(F)c(F)c1F)C(=O)CCc1nc2ccccc2c(=O)[nH]1	?	-	-	-	-	-
O=S(=O)(c1ccc(Cl)cc1)N1CCN=C1SCc1cccc(Cl)c1	?	-	?	-	-	-
CC1(C(=O)NCc2ccccc2)CSCC(=O)N1Cc1cccc(C(F)(F)F)c1 (stereo not drawn)	18µM	-	?	-	.	-
CC(C)c1nc2oc3c(N4CCNCC4)ncnc3c2c2c1CCC2	-	-	-	-	-	-
